Each structure is given as a SMILES string. Several values for one entry are separate records, joined by “and”; a condition that tells them apart may be missing. Equal entries are not always repeated. Hit rate of the full screen: of about 150,000 compounds, about 1,000 (0.67%) were called active. Cut-off read from the data, not from the text of the source: active = % elongation below about 90%; inactive = the rest, inconclusive results apart. This excerpt belongs to a sample that is enriched for actives.

The assay concerns the target Genome polyprotein (Poliovirus type 1 (strain Mahoney)) (UniProt P03300). Nature of the assay: inhibitors of poliovirus polymerase RNA elongation – biochemical, fluorescence polarization, total intensity, primary screen (AID 588519). For z-score: compound at 16.7 µg/mL. Conditions: stronger effect = lower value; for % elongation: compound at 16.7 µg/mL; for z-score: measured here: FP z-score. For orientation: Fluorescence polarisation rises when a labelled molecule tumbles more slowly, as on binding a larger partner.

[1] abbreviates: measured here: total intensity read-out.

Sequence of Genome polyprotein (Poliovirus type 1 (strain Mahoney)) (P03300 1749-2209 limits assumed): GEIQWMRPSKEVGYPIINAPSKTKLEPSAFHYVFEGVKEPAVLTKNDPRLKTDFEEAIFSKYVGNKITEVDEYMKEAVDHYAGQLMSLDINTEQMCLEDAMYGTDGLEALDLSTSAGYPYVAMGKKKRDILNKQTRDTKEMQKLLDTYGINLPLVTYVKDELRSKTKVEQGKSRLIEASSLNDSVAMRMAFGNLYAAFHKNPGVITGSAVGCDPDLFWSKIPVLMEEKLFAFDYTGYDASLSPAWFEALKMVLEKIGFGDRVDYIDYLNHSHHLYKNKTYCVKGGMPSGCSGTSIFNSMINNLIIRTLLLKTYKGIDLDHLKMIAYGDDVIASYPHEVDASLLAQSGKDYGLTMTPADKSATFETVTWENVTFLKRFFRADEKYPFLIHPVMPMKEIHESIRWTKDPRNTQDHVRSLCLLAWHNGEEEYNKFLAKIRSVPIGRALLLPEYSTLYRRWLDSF

For the compound `C=C(C)CNC(=S)N1CCNCC1`, the % elongation is 99% (inactive) and the z-score turned out to be 0.1. Further, the % elongation under setting [1] stood at 105%.

As to `NS(=O)(=O)c1ccc(N=Cc2c(O)n(Cc3ccc4c(c3)OCO4)c(=O)c3ccccc23)cc1`, the % elongation was 100% (inactive) and the z-score came out at 0. For the same compound, the % elongation under setting [1] stood at 105%.

In the case of `O=C1S/C(=C/c2cc3c(cc2Cl)OCO3)C(=O)N1c1ccccc1`, the % elongation is 100% (inactive) and the z-score worked out at -0.4. Besides, the % elongation under setting [1] was determined as 103%.

For the compound `Cc1[nH]nc2c1C1C(C2)C1(C)C` (stereo not given), the % elongation is 76% (active) and the z-score is -7.4. Under setting [1], the % elongation came to 105%.

For `CCN(CC)c1nc(C#N)nc(OC)n1`, the % elongation is 87% (active) and the z-score was -1.5. The % elongation under setting [1] came to 90%.

`Cc1[nH]c(=O)[nH]c(=O)c1N`: the % elongation was 100% (inactive) and the z-score is -0.5. Besides, the % elongation under setting [1] came to 100%.

For the compound `COC(CNC(=O)c1ccc2c(c1)N(Cc1cc(C)ccc1C)C(=O)c1ccccc1S2=O)OC` (stereo not given), the % elongation is 99% (inactive) and the z-score was found to be -1.1. Moreover, the % elongation under setting [1] stood at 103%.

In the case of `OC1CCN(C(=S)Nc2ccccc2)CC1`, the % elongation is 101% (inactive) and the z-score came to 0. Under setting [1], the % elongation was determined as 100%.

`COC(=O)c1c(NC(=O)C(C)Oc2ccc(Cl)c(C)c2)sc(C)c1C` (stereo not given): the % elongation is 109% (inactive) and the z-score came out at 0.5. Moreover, the % elongation under setting [1] amounted to 106%.

Consider `O=C1Nc2ccccc2N(c2ccccc2)N1`, for which the % elongation was 101% (inactive) and the z-score is 0.4. The % elongation under setting [1] is 105%.

Turning to `O=C(O)/C=C/c1ccc2c(c1)OCCO2`, the % elongation is 102% (inactive) and the z-score came out at 0.1. Besides, the % elongation under setting [1] was 99%.

In the case of `O=C1CCC/C1=C1\SCC(=O)N1c1ccccc1`, the % elongation is 101% (inactive) and the z-score was -0.3. Further, under setting [1], the % elongation stood at 99%.

On to `CCOC(=O)c1c(NC2=CC(=O)CCC2)sc2c1CCCCC2`, for which the % elongation is 107% (inactive) and the z-score worked out at 0.6. For the same compound, under setting [1], the % elongation was 112%.

Consider `Cc1cc(/C=C/C(=O)N2CCCC2c2cccs2)c(C)n1Cc1ccco1` (stereo not given), for which the % elongation is 104% (inactive) and the z-score was 0.6. Further, under setting [1], the % elongation came out at 98%.

Consider `O=c1ccc(-c2ccc(S(=O)(=O)N3CCc4ccccc43)o2)n[nH]1`, for which the % elongation was 102% (inactive) and the z-score is 0.6. The % elongation under setting [1] stood at 108%.

Take `O=C(NNc1ncnc2ccccc12)c1ccncc1`: the % elongation was 106% (inactive) and the z-score was 0.6. The % elongation under setting [1] came to 101%.

On to `COCCNC(=O)N1c2ccccc2Sc2ccccc21`, for which the % elongation is 103% (inactive) and the z-score came to 0.4. For the same compound, the % elongation under setting [1] stood at 100%.

Consider `COc1ccccc1Cn1cccc1C1=NC(C(C)C)CO1` (stereo not given), for which the % elongation is 101% (inactive) and the z-score was 0.2. Besides, under setting [1], the % elongation turned out to be 103%.

As for `CCn1c(=O)cc(O)c2ccccc21`, the % elongation was 115% (inactive) and the z-score was 1.3. Further, the % elongation under setting [1] is 123%.

Take `Cc1cccc(-n2c(Cn3ccc(C)n3)n[nH]c2=S)c1`: the % elongation is 104% (inactive) and the z-score is 0.5. Besides, under setting [1], the % elongation came to 105%.

On to `CN1/C(=C/C(=S)C(C)(C)C)Sc2ccccc21`, for which the % elongation is 84% (active) and the z-score is -1.7. Moreover, under setting [1], the % elongation amounted to 83%.

Regarding `O=C(COC(=O)c1cc(=O)[nH]c2ccccc12)NCc1ccco1`, the % elongation was 107% (inactive) and the z-score is 0.6. For the same compound, the % elongation under setting [1] was found to be 101%.

Turning to `COc1ccc(O)c(C(=O)c2cnn3c(N)nnc3c2)c1`, the % elongation was 84% (active) and the z-score was -2.3. For the same compound, the % elongation under setting [1] was found to be 84%.

On to `CCOC(=O)c1c(C)c(-c2ccccc2)n(CC(=O)N2CCN(c3ccccn3)CC2)c1C`, for which the % elongation is 99% (inactive) and the z-score worked out at -0.8. In addition, under setting [1], the % elongation is 104%.

On to `NC(=O)c1cccc(N2C(=O)c3ccccc3C2=O)c1`, for which the % elongation is 105% (inactive) and the z-score was 0.2. Besides, under setting [1], the % elongation was 102%.

In the case of `CCN(CC)CCNC(=O)c1cc2c(=O)oc3ccc(C)cc3c2s1`, the % elongation is 89% (active) and the z-score is -1.5. For the same compound, the % elongation under setting [1] was found to be 89%.

Regarding `CCn1c(=O)c(=O)n(CC)c2cc(N3CCCCC3)c(NC(=O)c3ccc(Cl)cc3)cc21`, the % elongation was 90% (active) and the z-score was -4.3. Further, under setting [1], the % elongation was determined as 85%.

As for `CCOc1ccccc1N(CC(=O)NC)S(C)(=O)=O`, the % elongation is 102% (inactive) and the z-score was 0.4. Moreover, under setting [1], the % elongation was 103%.

In the case of `CC[N+](C)(CC)CCC[n+]1c(-c2ccccc2)c2cc(N)ccc2c2ccc(N)cc21`, the % elongation is -41% (active) and -58% (active) and 65% (active); the z-score was -17 and -9.9 and -6.6. Further, under setting [1], the % elongation was -18% and -15% and 39%.

On to `CCOc1ccccc1CNC(=O)Nc1cn(CC(C)C)c(=O)c2ccccc12`, for which the % elongation was 28% (active) and the z-score is -6. Besides, under setting [1], the % elongation was 48%.

On to `CCC1CN2CCC34c5ccccc5NC3C(C)C1CC24` (stereo not given), for which the % elongation is 101% (inactive) and the z-score is 0.3. Further, the % elongation under setting [1] stood at 104%.

Consider `Cc1sc2nc(COC(=O)C(NC(=O)c3ccco3)C(C)C)[nH]c(=O)c2c1C` (stereo not given), for which the % elongation is 94% (inactive) and the z-score was -1.2. Also, the % elongation under setting [1] was found to be 219%.

`O=C(Nc1cccnc1)C(=O)c1c(O)[nH]c2ccccc12`: the % elongation was 101% (inactive) and the z-score was found to be -0.1. Further, under setting [1], the % elongation came out at 105%.

`O=S(=O)(NC1CCCCC1N1CCCCC1)c1ccc(Cl)cc1` (stereo not given): the % elongation is 104% (inactive) and the z-score stood at 0.2. The % elongation under setting [1] came out at 96%.

With `CN1CCc2c(c(S)[nH]c(=S)c2C#N)C1`, the % elongation is -17% (active) and the z-score was -18.2. Moreover, the % elongation under setting [1] stood at 48%.

In the case of `CC1CC(C)CN(C(=O)COC(=O)c2ccc(C#N)cc2)C1` (stereo not given), the % elongation is 101% (inactive) and the z-score is -0.2. Under setting [1], the % elongation turned out to be 102%.

As for `Cc1ccc(NC(=S)Nc2ccc(C)cc2)cc1`, the % elongation was 76% (active) and the z-score was -4.1. Besides, under setting [1], the % elongation was 82%.

For the compound `CC(=O)Nc1c(C)ccc(NC(=O)C2C(C=C(C)C)C2(C)C)c1C` (stereo not given), the % elongation was 102% (inactive) and the z-score is -0.1. For the same compound, under setting [1], the % elongation was 102%.

With `CCOc1cc(C2C(C(=O)OC)=C(C)NC3=C2C(=O)c2ccccc23)ccc1O` (stereo not given), the % elongation was 112% (inactive) and the z-score was found to be 0.2. Also, under setting [1], the % elongation was 113%.

`O=C1c2ccccc2C(=O)C1c1ccc2ccccc2c1`: the % elongation was 93% (inactive) and the z-score was -1.3. Also, the % elongation under setting [1] came to 92%.

The values above are taken from PubChem BioAssay AID588519 (ICCB-Longwood Screening Facility, Harvard Medical School, 2011).
